PubChem BioAssay (NCATS)
Records with an inconclusive call do not appear. Active and inactive are the calls of the source. Unless noted, calls come from the whole dose curve; as a rule, active = well fitted curve in the direction sought with a large enough effect; inconclusive = small, poorly fitted or top-dose-only effect, or another doubt; inactive = no such curve, though single readings can be large; an effect the other way counts as inactive or inconclusive.

Key:
[1] = High-throughput drug toxicity screening in the BPDCN cell line Gen2.2 (AID 1224824; call rule not given here;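 note: cells exposed to compounds for 48 h before reading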); details: Gen2.2 BPDCN cells; at 45.8 µM (top of the series) unless noted
In short: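 CellTiter-Glo luminescence read after 48 h compound exposure at 37 C defines viability; percent activity set with DMSO as 100% and bortezomib (9.2 uM final) as 0%. 500 exponentially growing cells per well, RPMI plus 10% FBS.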

[2] = High-throughput drug toxicity screening in the BPDCN cell line Cal-1 (AID 1224825; call rule not given here); details: Cal-1 BPDCN cell viability, qHTS; at 45.8 µM (top of the series) unless noted
In short: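 Cal-1 cells, 500 per well in phenol-red-free RPMI with 10% FBS, exposed to compounds for 48 hours at 37C, 5% CO2. Viability read by CellTiter-Glo luminescence; percent activity normalized to DMSO (100%) and 9.2 uM bortezomib final (0%).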

[3] = qHTS assay for measurement of the activity of small molecule inhibitors on Zika virus induced Caspase-3 activity in human iPSC derived neural progenitor cells (hNPCs) (AID 1224857); note: nearly all actives have a fitted effect of over 65% in size
In short: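 Percent inhibition of virus-induced caspase-3/7 luminescence (Caspase-Glo), scaled between uninfected cells and Zika-infected cells. hNPCs received compound 1 hr before ZIKV at 2 FFU/cell, with 6 hours infection at 37 C.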

[4] = qHTS assay for measurement of the activity of small molecule inhibitors on Zika virus induced Caspase-3 activity in human astrocytoma cells (AID 1224859)
In short: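 Luminescent caspase-3/7 read-out (30 min reagent, room temperature) in human SNB-19 cells infected 6 h with ZIKV (2 FFU/cell) after 1 h compound pre-incubation; Data were normalised to uninfected and infected wells.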

[5] = qHTS Screen of the MIPE 4.0 Collection Against Ewings Sarcoma (RDES) (AID 1259252); note: nearly all actives have a fitted effect of over 35% in size; note: potency is the fitted concentration of half-maximal effect
In short: (§1)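 Dose series incubated 48 h with cells in RPMI plus 5% FBS, glutamine and penicillin/streptomycin; cell viability then quantified via CellTiter-Glo.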

[6] = qHTS Screen of the MIPE 4.0 Collection Against Ewings Sarcoma (TC32) (AID 1259256); note: nearly all actives have a fitted effect of over 45% in size; note: potency is the fitted concentration of half-maximal effect
In short: as §1

[7] = Identifying Small Molecule Inhibitors of Pancreatic Cancer Stem Cells (A2780, Spheroid) (AID 1259357); details: Potency: A2780 spheroid viability; note: potency is the fitted concentration of half-maximal effect;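 note: spheroids pre-formed over 14 days in stem cell medium on hydrogel; compound exposure lasted 48 h before the ATP luminescence read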
In short: (§2)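 Spheroids grown 14 days in stem cell media on nonadherent hydrogel before screening; cells attached 4 h, then compound exposure 48 h at 37C, 5% CO2. CellTiter-Glo luminescence normalized to DMSO (no inhibition) and no-cell wells (full inhibition).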

[8] = Identifying Small Molecule Inhibitors of Pancreatic Cancer Stem Cells (SN12C, Adherent) (AID 1259358);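 note: cell survival measured after 48 h of compound exposure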; note: potency is the fitted concentration of half-maximal effect
In short: (§3)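 Endpoint: ATP-based luminescence, 48 h drug exposure. Bortezomib at 9.2 uM final as full-kill control; DMSO vehicle as negative control; activity normalized between vehicle and cell-free wells.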

[9] = P-glycoprotein substrates identified in KB-8-5-11 adenocarcinoma cell line, qHTS therapeutic library screen (AID 1346987); note: nearly all actives have a fitted effect of over 65% in size; note: potency is the fitted concentration of half-maximal effect
In short: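 KB-8-5-11: colchicine-selected sub-line of KB-3-1 over-expressing P-gp; assay medium lacked colchicine. 72 h drug exposure at 37 degree C, CellTiter-Glo.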

[10] = Identifying Small Molecule Inhibitors of Pancreatic Cancer Stem Cells (Panc1, Adherent) (AID 1259362); details: Potency: viability;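 note: compound exposure lasted 48 h before the viability read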
In short: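 Luminescent ATP readout (CellTiter-Glo) quantifies surviving cells after a 48 h drug incubation. Normalization uses DMSO wells as no inhibition and media-only wells as full inhibition; bortezomib served as positive control.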

[11] = P-glycoprotein substrates identified in KB-3-1 adenocarcinoma cell line, qHTS therapeutic library screen (AID 1346986); note: nearly all actives have a fitted effect of over 60% in size
In short: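 Compounds were tested in dose-response against KB-3-1 and KB-8-5-11 cells at 37 degree C for 72 h, and viability was measured by luminescence. AC50 values came from curve fitting with class-based activity calls.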

[12] = Identifying Small Molecule Inhibitors of Pancreatic Cancer Stem Cells (SN12C, Spheroid) (AID 1259360); details: Potency: SN12C spheroid viability; note: potency is the fitted concentration of half-maximal effect
In short: as §2

[13] = qHTS Screen of the MIPE 4.0 Collection Against Ewings Sarcoma (TC71) (AID 1259253); note: nearly all actives have a fitted effect of over 40% in size; note: potency is the fitted concentration of half-maximal effect
In short: as §1

[14] = qHTS Screen of the MIPE 4.0 Collection Against Ewings Sarcoma (EW8) (AID 1259255); note: nearly all actives have a fitted effect of over 35% in size; note: potency is the fitted concentration of half-maximal effect
In short: as §1

[15] = qHTS assay to identify small molecule inhibitors of chordoma cells - UCH-1 (AID 1259355); note: nearly all actives have a fitted effect of over 55% in size
In short: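 Cells (800/well) were seeded and left overnight at 37 C, 5% CO2, then treated with drugs at 15 concentrations plus a combination mix of auranofin, camptothecin, doxorubicin, rubitecan and topotecan. Viability after 48hr was read by CellTiter-Glo luminescence.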

[16] = qHTS assay to identify small molecule inhibitors of chordoma cells - UCH-2 (AID 1259356)
[17] = Identifying Small Molecule Inhibitors of Pancreatic Cancer Stem Cells (Panc1, Spheroid) (AID 1259359);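 note: compound exposure lasted 48 h before reading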
In short: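 After a 4 h attachment period, compounds were pinned into wells and cultures held 48 h under standard incubator conditions. Viability was then measured as CellTiter-Glo luminescence following 10 min at room temperature.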

[18] = Identifying Small Molecule Inhibitors of Pancreatic Cancer Stem Cells (A278, Adherent) (AID 1259361); note: nearly all actives have a fitted effect of over 35% in size
In short: as §3

[19] = Natriuretic polypeptide receptor (hNpr1) antagonism - Pilot counterscreen GloSensor control cell line (AID 1347045; calls by dose curve)
In short: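 HEK293 cells carrying the GloSensor cGMP sensor (GIP/pGS-40F) were loaded with 2% GloSensor reagent for 2 h, exposed to compounds for 30 min, and then stimulated with 50 uM sodium nitroprusside for 20 min at room temperature.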

O=c1ncn2nc(Sc3ccc(F)cc3F)ccc2c1-c1c(Cl)cccc1Cl
45.3%: viability (% of control) [2]
inactive: Potency [3] | Potency [4] | Potency [6] | Potency [8] | Potency [9]
98.9%: cell viability, % of control (lower = more cytotoxic) [1]
active: Potency [5] 20.9 µM | Potency [7] 14.8 µM

c1ccc(-c2nn3c(c2-c2ccnc4cc(OCCN5CCOCC5)ccc24)CCC3)nc1
857%: cell viability, % of control (lower = more cytotoxic) [1]
73.1%: viability (% of control) [2]
inactive: Potency [3] | Potency [4] | Potency [8] | Potency [10] | Potency [11]

CCc1cncnc1N1CCN(Cc2nc3ccc(C(F)(F)F)cc3[nH]2)CC1
inactive: Potency [3] | Potency [4]
130%: cell viability, % of control (lower = more cytotoxic) [1]
91.1%: viability (% of control) [2]
active: Potency [5] 20.9 µM | Potency [6] 16.6 µM | Potency [12] 14.8 µM

Cc1cnc(NC(=O)C2=C(O)c3ccccc3S(=O)(=O)N2C)s1
60.9%: cell viability, % of control (lower = more cytotoxic) [1]
inactive: Potency [3] | Potency [4] | Potency [5] | Potency [13] | Potency [14] | Potency [6] | Potency [15] | outcome [16] | Potency [9]

CCn1c(-c2nonc2N)nc2c(C#CC(C)(C)O)ncc(OC[C@H]3CCCNC3)c21
inactive: Potency [3] | Potency [4] | Potency [8] | Potency [17] | Potency [9]
64.9%: cell viability, % of control (lower = more cytotoxic) [1]
active: Potency [5] 23.5 µM | Potency [13] 18.7 µM | Potency [14] 23.5 µM | Potency [6] 18.7 µM

O=C1CCCC2=C1C(c1[nH]ncc1Cl)N=C(Nc1nc3ccccc3o1)N2 (stereo unspecified)
82.3%: viability (% of control) [2]
inactive: Potency [3] | Potency [4] | Potency [5] | Potency [6] | Potency [7] | Potency [8] | Potency [12] | Potency [10] | Potency [11] | Potency [9]
73.8%: cell viability, % of control (lower = more cytotoxic) [1]

C[C@]12CC[C@H](O)CC1=CC[C@@H]1[C@H]2CC[C@]2(C)C(c3cccnc3)=CC[C@H]12
98.4% [at 23.2 µM]: viability (% of control) [2]
60.5% [at 23.2 µM]: cell viability, % of control (lower = more cytotoxic) [1]
inactive: Potency [3] | Potency [4] | Potency [5] | Potency [14] | Potency [8] | Potency [12] | IC50 (viability decrease) [18] | Potency [9]

Cc1c(CN2CCN(C(=O)C(C)C)CC2)sc2c(N3CCOCC3)nc(-c3cnc(N)nc3)nc12
active: Potency [5] 0.0833 µM | Potency [13] 0.148 µM | Potency [14] 0.105 µM | Potency [6] 0.0662 µM | Potency [8] 0.0935 µM | Potency [12] 0.166 µM | Potency [9] 0.0833 µM
inactive: Potency [3] | Potency [4]
2.32%: cell viability, % of control (lower = more cytotoxic) [1]

O=c1[nH]c(-c2ccc(C(F)(F)F)cc2)nc2c1CSCC2
active: Potency [5] 23.5 µM | Potency [14] 20.9 µM | Potency [6] 23.5 µM
inactive: Potency [3] | Potency [4] | Potency [8] | Potency [12] | IC50 (viability decrease) [18] | Potency [10] | Potency [11] | Potency [9]
117%: cell viability, % of control (lower = more cytotoxic) [1]
114%: viability (% of control) [2]

Nc1ccc(S(=O)(=O)Nc2ccnn2-c2ccccc2)cc1
153%: cell viability, % of control (lower = more cytotoxic) [1]
inactive: Potency [3] | Potency [4] | Potency [5] | Potency [13] | Potency [14] | Potency [6] | Potency [15] | outcome [16] | Potency [9] | outcome [19]

Cc1cccc(-c2nn(C(=S)Nc3ccccc3)cc2-c2ccnc3ccccc23)n1
91.8%: viability (% of control) [2]
inactive: Potency [3] | Potency [4] | Potency [14] | Potency [6] | Potency [8] | Potency [10] | Potency [11] | Potency [9]
560%: cell viability, % of control (lower = more cytotoxic) [1]

CC(c1cc2ccccc2s1)N(O)C(N)=O (stereo unspecified)
150%: cell viability, % of control (lower = more cytotoxic) [1]
inactive: Potency [3] | Potency [4] | Potency [5] | Potency [14] | Potency [6] | Potency [15] | outcome [16] | Potency [8] | Potency [12] | Potency [9]

COCCNCCCn1c(C(=O)CF)c(-c2ccc(C)cc2)c2c(N)ncnc21
77.9%: cell viability, % of control (lower = more cytotoxic) [1]
85.7%: viability (% of control) [2]
inactive: Potency [3] | Potency [4] | Potency [14] | Potency [7] | Potency [8] | Potency [9]
active: Potency [13] 16.6 µM | IC50 (viability decrease) [18] 18.7 µM

NC(=O)c1ccc(I)c([N+](=O)[O-])c1
40.1%: viability (% of control) [2]
44.8%: cell viability, % of control (lower = more cytotoxic) [1]
inactive: Potency [3] | Potency [4] | Potency [5] | Potency [14] | Potency [6] | Potency [8] | Potency [12] | IC50 (viability decrease) [18] | Potency [9]

Cc1cc2c(F)c(Oc3ncnn4cc(OC[C@@H](C)O)c(C)c34)ccc2[nH]1
249%: cell viability, % of control (lower = more cytotoxic) [1]
active: Potency [5] 2.35 µM | Potency [13] 13.2 µM | Potency [14] 20.9 µM | Potency [6] 20.9 µM
inactive: Potency [3] | Potency [4] | Potency [7] | Potency [12] | Potency [10]
